According to PubChem BioAssay (Tox21):
Records with an inconclusive call do not appear. Where a call stands in place of a potency, no number is given. Calls of active or inactive are those of the source. Calls come from the whole dose curve; as a rule, active = well fitted inhibition curve with a large enough effect in the repeat runs; inconclusive = weak or mixed curves; inactive = no such curve, though single readings can be large or run the other way.

target: Cytochrome P450 2C9 (Homo sapiens) (UniProt P11712); assay: Cytochrome P450 Family 2 Subfamily C Member 9 (CYP2C9) small molecule antagonists: luciferase reporter qHTS assay (AID 1671198); conditions: P450-Glo CYP2C9 enzyme assay, luciferin luminescence; series mostly up to 115 µM; note: nearly all actives have a fitted effect of over 50% in size
Source text: U.S. Tox21 Program National Center for Advancing Translational Sciences [NCATS] U.S. Environmental Protection Agency [EPA] National Institutes of Environmental Health Sciences [NIEHS] National Toxicology Program [NTP] U.S. Food and Drug Administration [FDA] Tox21 Assay Overview: Cytochrome P450 (CYP) enzymes are membrane-bound hemeproteins that play a key role in metabolism of drugs and xenobiotics. Evaluation of the effect of chemicals on CYP isozymes is useful to minimize the adverse drug reactions and toxicities in drug development process. Tox21 chemicals were tested for their effect on CYP enzyme activities by using P450-Glo (TM) screening systems (Promega Corporation, Madison, WI). These systems provide a luminescent method containing proluciferin substrates and are converted to luciferin products by CYP isozymes. The luciferin products formed are detected with a luciferin detection reagent, and the amount of light produced is proportional to CYP activity. P450-Glo (TM) CYP2C9 screening system (Catalog. No. V9790) was used to detect the compounds that interfere in CYP2C9 activity.
Tox21 Assay Protocol Summary: Two ul of enzyme-substrate mix was dispensed into medium binding white/solid 1536-well plates (Greiner Bio-One North America Inc., Monroe, NC) using a BioRaptr Flying Reagent Dispenser (FRD, Beckman Coulter, Brea, CA). […] The assay plates were incubated at room temperature for 10 min. Then 2 ul of NADPH regeneration solution was added to each well of the assay plates using an FRD and incubated at 37C for 1 h. The reaction was stopped by adding 4 ul of detection reagent using an FRD and after 20 min incubation at room temperature the luminescence signal was measured using a ViewLux plate reader (Perkin Elmer, Shelton, CT). Data were expressed as relative luminescence units.
Potency is the fitted concentration of half-maximal effect.

Sequence of Cytochrome P450 2C9 (Homo sapiens) (P11712 whole entry, looked up): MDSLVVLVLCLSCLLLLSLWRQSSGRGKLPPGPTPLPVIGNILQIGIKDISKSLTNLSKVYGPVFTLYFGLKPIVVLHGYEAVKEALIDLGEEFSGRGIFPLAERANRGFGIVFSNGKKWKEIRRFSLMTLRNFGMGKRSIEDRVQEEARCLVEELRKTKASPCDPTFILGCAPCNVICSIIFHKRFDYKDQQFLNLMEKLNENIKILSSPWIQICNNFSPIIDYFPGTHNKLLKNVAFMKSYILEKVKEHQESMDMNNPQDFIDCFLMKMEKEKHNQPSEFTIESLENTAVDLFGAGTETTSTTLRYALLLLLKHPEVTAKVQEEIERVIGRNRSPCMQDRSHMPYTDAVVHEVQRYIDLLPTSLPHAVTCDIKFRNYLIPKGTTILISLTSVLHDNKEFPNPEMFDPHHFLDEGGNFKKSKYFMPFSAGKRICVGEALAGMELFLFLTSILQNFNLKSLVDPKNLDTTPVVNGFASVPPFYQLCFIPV

Row | Structure (SMILES) | Potency | activity change, negative = inhibition
1 | CCCCCCCCCCCCC(=O)O | inactive | 
2 | NC(N)=N/N=C/c1c(Cl)cccc1Cl | inactive | 
3 | O=C(O)COC(=O)Cc1ccccc1Nc1c(Cl)cccc1Cl | 13.8 µM (active) | 
4 | CCCCCCCC/C=C\CCCCCCCC(N)=O | inactive | 
5 | CC1=CCC(C(C)C)C=C1 (stereo not given) | 50.2 µM (active) | 
6 | CC(C)(C)c1cc(CO)cc(C(C)(C)C)c1O | 32.3 µM (active) | 
7 | CCCCCOC(=O)c1ccc(O)cc1 | 36 µM (active) | 
8 | Cc1cc(NC(=O)C(=O)O)cc(C)c1Oc1ccc(O)c2c1CCC2 | 35.6 µM (active) | 
9 | C[C@@H](C1=C(CCN(C)C)Cc2ccccc21)c1ccccn1 | inactive | 
10 | CCCC[C@H]1CN(CC2CCOCC2)C(=O)OC12CCN(C1(C)CCN(C(=O)c3c(C)ncnc3C)CC1)CC2 | inactive | 
11 | O=C(O)C1CCC(C(=O)O)CC1 (stereo not given) | inactive | 
12 | Nc1nc(N)c(-c2ccccc2)s1 | inactive | 
13 | CCCCC(CC)COCCCN (stereo not given) | 35.2 µM (active) | 
14 | C1CCC2OC2C1 (stereo not given) | inactive | 
15 | CC(C)(C)c1ccc(OCC2CO2)cc1 (stereo not given) | 72.4 µM (active) | 
16 | Cc1cc(O)ccc1N | 20.1 µM (active) | 
17 | CC(C)(C)C(=O)OCOP(=O)(COCCn1cnc2c(N)ncnc21)OCOC(=O)C(C)(C)C | inactive | 
18 | O=S1(=O)c2cccc3cccc(c23)N1CCCN1CCN(c2ccc(F)cc2)CC1 | inactive | 
19 | CCCc1ccccc1 | inactive | 
20 | S=C(S)NCCNC(=S)S | 35 µM (active) | 

Row | Structure (SMILES) | Potency | activity change, negative = inhibition
21 | O=C(C(=O)c1ccc(Br)cc1)c1ccc(Br)cc1 |  | -0.879% [at 23.6 µM] (inactive)
22 | CCCCCCCCCCCCCCCBr | inactive | 
23 | CC(C)NCC(O)c1cc(O)cc(O)c1 (stereo not given) | inactive | 
24 | CC(=O)/C=C/C1C(C)=CCCC1(C)C (stereo not given) | inactive | 
25 | CCCCCCCCCCCCCCCC(=O)OC/C=C(C)/C=C/C=C(C)/C=C/C1=C(C)CCCC1(C)C | 35.6 µM (active) | 
26 | CCN(CC)C(C)=O | inactive | 
27 | Nc1nc(CC(=O)O)cs1 | inactive | 
28 | O=[N+]([O-])c1cc[n+]([O-])cc1 | 39.9 µM (active) | 
29 | CN1CCC(=C2c3ccccc3C=Cc3ccccc32)CC1 | inactive | 
30 | CCCCCCCCCCCCCCCCCBr |  | 0.482% [at 23.6 µM] (inactive)
31 | COCCO | inactive | 
32 | Oc1ccc2c(c1)OCO2 | 9.95 µM (active) | 
33 | CN(C)CC[C@@H](c1ccc(Br)cc1)c1ccccn1 | inactive | 
34 | COc1ccc([C@@H]2Sc3ccccc3N(CCN(C)C)C(=O)[C@@H]2OC(C)=O)cc1 | inactive | 
35 | COc1ccc(OC)c(OC)c1 | 22.4 µM (active) | 
36 | CN(C)CCCNCCCN | inactive | 
37 | CCCCCC(CO)CCC (stereo not given) | inactive | 
38 | CC(C)(C)c1ccc(S)cc1 | 31.7 µM (active) | 
39 | CC1(C)[C@H]2CC[C@]1(C)[C@H](O)C2 | inactive | 
40 | CNS(=O)(=O)Cc1ccc2[nH]cc(CCN(C)C)c2c1 | inactive | 
